Results from PubChem BioAssay (NCI).
This is part of a sample that, as a whole, favours compounds with a hit. Of some 83,000 tested, about 20% had one in any assay.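 Cells were grown in 96-well plates and exposed to the test compound at a single concentration for 48 hours; results are reported as percent growth, with values below 10 considered active.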 The source made the active and inactive calls.

Test system: SNB-75 CNS
Assay: NCI-60 one-dose screen, 48 h (100 = growth as untreated, 0 = no growth, -100 = all killed)
Details: 10 µM unless noted
Procedure: Growth inhibition of the SNB-75 human tumor cell line is measured as a screen for anti-cancer activity. Cells are grown in 96 well plates and exposed to the test compound for 48 hours. Compounds are tested at a single concentration, which is 10^-5 M for most compounds. The reported endpoint is percent growth (GI% or GIPRCNT), where numbers from 0 - 100% represent growth inhibition, and numbers from -100% - 0 represent cell death. For example, a value of 40 represents 60% growth inhibition. A value of 0 means no net growth occurred over the course of the experiment. A value of -40 indicates 40% of cells at the beginning of the experiment died by the end of the experiment. A value of -100 means all cells are dead at the end of the experiment.
NCI-60 Human Tumor Cell Lines Screen was performed using the standard one-dose NCI protocol, which is described in more detail at https://dtp.cancer.gov/discovery_development/nci-60/default.htm.
Compounds with GIPRCNT values below 10 were considered active. Activity score was based on GIPRCNT using the following formula: […]
Score is 0 for GIPRCNT values of 100 or above, 50 for GIPRCNT values of 0, and 100 for GIPRCNT values of -100.

Compound | growth
O=C(/C=C/c1sc(Cl)nc1Cl)c1ccc(Br)cc1 | 95% (inactive)
COc1cc(C2CC(c3ccc(SC)cc3)=NN2C(C)=O)cc(OC)c1OC (stereo not given) | 11.9% (inactive)
COc1c(C2CC(=O)Nc3c2c(C)nn3-c2nc3ccccc3[nH]2)cc2c(c1OC)OCO2 (stereo not given) | 44.2% (inactive)
Cn1cc(-c2cc3ncnc(Nc4ccc(CC(=O)Nc5cc(C(C)(C)C)on5)cc4)c3s2)cn1 | 54% (inactive)
O=C(Nc1ccc(Cl)cc1F)c1ccccc1O | 36.4% (inactive)
COc1cc(/C=C2\C(=O)Nc3ccc(Br)cc32)cc(OC)c1OC | 36.5% (inactive)
CC(=O)CC(c1ccccc1)c1c(C)[nH]c2ccccc12 (stereo not given) | 60.3% (inactive)
COc1cc(C(=O)N2N=C(c3ccc(S(C)(=O)=O)cc3)CC2c2ccco2)cc(OC)c1OC (stereo not given) | 46.9% (inactive)
COC(=O)c1ccc2[nH]c(O)c(C(=Nc3ccc(N(C)C(=O)CN4CCN(C)CC4)cc3)c3ccccc3)c2c1 | -4.83% (active)
C#C[C@]1(O)CC[C@H]2[C@@H]3CC=C4c5sc(Nc6cc(F)ccc6F)nc5CC[C@]4(C)[C@H]3CC[C@@]21C | -28.6% (active)
c1cc(-c2nnc(SSc3ncnc4nc[nH]c34)o2)ccn1 | 56.8% (inactive)
CCOC(=O)c1[nH]c(C)c(C(=O)OCc2ccccc2C#N)c1C | 0.16% (active)
COc1cc(CNS(=O)(=O)c2ccc(C)cc2)ccc1OCc1cn(-c2ccccc2)nn1 | 91.9% (inactive)
Cc1ccc2nc(NC(=O)CSc3nc(Cl)c(C#N)c(-c4ccccc4)n3)sc2c1 | 95.9% (inactive)
Clc1ccc(C(/C=C/c2sc(Cl)nc2Cl)=N/Nc2cc(Cl)cc(Cl)c2)cc1 | 101% (inactive)
CCCCCCNC(=O)Oc1ccc(/C(=C(\C)c2ccc(Cl)cc2)c2ccc(OCCN3CCCCC3)cc2)cc1 | 59.5% (inactive)
NCCCNc1nc2ccccc2c2c(=O)c3cc(F)cc(F)c3sc12 | 74.7% (inactive)
COc1c(B(O)O)cc(C)cc1-c1nc2ccc3[nH]ncc3c2c2c1CCCC2 | -34.4% (active)
COc1cc2cc(Oc3ccc(NC(=O)Nc4ccc(F)c(C(F)(F)F)c4)cc3)c(C)nc2cc1OCCN1CCOCC1 | 51.6% (inactive)
Cc1cc(=O)oc2cc(OC(=O)N3CCN(C)CC3)ccc12 | 73.1% (inactive)

Compound | growth
O=c1c2cc(F)ccc2sc2c(NCCN3CCOCC3)nc3ccccc3c12 | 59.5% (inactive)
CCOC(=O)c1c(C)nc2c(c1N)CC(=O)N2Cc1ccc(F)cc1 | 95% (inactive)
CCCCCCN1C(=O)/C(=c2\sc3n(c2=O)C2C(NN=3)N(CC)C(=O)N2CC)c2ccccc21 (stereo not given) | -38.4% (active)
O=C(N=c1oc2ccccc2cc1-c1cc2ccccc2[nH]1)Nc1ccc(Cl)cc1 | 78.3% (inactive)
O=c1ccc(N=Nc2ccc([N+](=O)[O-])cc2)ccc1O | 30.7% (inactive)
CN(C)CCN1CCN(c2ncccc2C2Nc3ccccc3-n3cccc32)CC1 (stereo not given) | 88.3% (inactive)
CCCCC[C@H](O)C/C=C1/C(=O)C=C[C@@H]1C/C=C\CCCC(=O)OC | 96.5% (inactive)
Nc1ccc(Sc2ccc([N+](=O)[O-])c3nonc23)cc1 | 90.7% (inactive)
CC(=O)O.CN1[CH-]N(Cc2ccc(C#N)cc2)c2ccccc21.[Ag+] | 94.7% (inactive)
OC(c1ccccc1)C(NC(Cc1ccccc1)c1ccccc1)c1ccccc1 (stereo not given) | 90.9% (inactive)
O=c1ccn(Cc2cn(-c3c4ccccc4nc4ccccc34)nn2)c(=O)[nH]1 | 102% (inactive)
CC(C)(C)NC(=O)C(OC(=O)c1cccc(Cl)c1)c1ccc(Cl)cc1 (stereo not given) | 103% (inactive)
Cc1[nH]c(C(=O)Nc2ccc(C(=O)NCCN)cc2OC(C)C)c(Cl)c1Cl | 78.4% (inactive)
CCOC(=O)Nc1ccc(-c2nc(-c3cccc(OCCN4CCOCC4)c3)c(-c3ccnc(Br)c3)[nH]2)cc1 | 3.74% (active)
COc1ccc(C2=Nn3c(nnc3-c3cc(Cl)cc(Cl)c3Cl)SC2)cc1 | 22.7% (inactive)
CCOC(=O)c1c2c(n(-c3ccc(C#N)cc3)c1-c1ccccc1)C=CCC2 | 83.9% (inactive)
COc1ccc(C(=O)COC(=O)[C@H](C[Se][Se]C[C@H](NC(=O)c2ccc(Br)cc2F)C(=O)OCC(=O)c2ccc(OC)cc2)NC(=O)c2ccc(Br)cc2F)cc1 | -95.6% (active)
COc1ccc(N2C(=O)C(Oc3ccccc3)C2c2ccc(C)cc2)cc1 (stereo not given) | 97.7% (inactive)
Cc1nc2ccccc2n1-c1ncnc2c1CC(C)c1ccccc1N2C (stereo not given) | 70.3% (inactive)
C/C(=C\C(=O)c1ccc(Cl)cc1)c1ccc(Cl)cc1 | 92.8% (inactive)
